Laboratory results reported in PMC5540273 (PLoS ONE, 2017).

Key:
Details in all cases: concentration: 1 μM, replicates: in singlicate; n = 1
[1] = tested on: ROCK1
[2] = tested on: ROCK2
[3] = tested on: ROS1
[4] = tested on: RPS6KA4(Kin.Dom.1-N-terminal)
[5] = tested on: RPS6KA4(Kin.Dom.2-C-terminal)
[6] = tested on: RPS6KA5(Kin.Dom.1-N-terminal)
[7] = tested on: RPS6KA5(Kin.Dom.2-C-terminal)
[8] = tested on: T1, RSK1(Kin.Dom.1-N-terminal)
T1 construct: gene RPS6KA1

[9] = tested on: T2, RSK1(Kin.Dom.2-C-terminal)
T2 construct: gene RPS6KA1

[10] = tested on: T3, RSK2(Kin.Dom.1-N-terminal)
T3 construct: gene RPS6KA3

[11] = tested on: T4, RSK2(Kin.Dom.2-C-terminal)
T4 construct: gene RPS6KA3

[12] = tested on: T5, RSK3(Kin.Dom.1-N-terminal)
T5 construct: gene RPS6KA2

[13] = tested on: T6, RSK3(Kin.Dom.2-C-terminal)
T6 construct: gene RPS6KA2

[14] = tested on: T7, RSK4(Kin.Dom.1-N-terminal)
T7 construct: gene RPS6KA6

[15] = tested on: T8, RSK4(Kin.Dom.2-C-terminal)
T8 construct: gene RPS6KA6

[16] = tested on: S6K1
[17] = tested on: SBK1
[18] = tested on: SGK2
[19] = tested on: SGK3
[20] = tested on: SGK
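Note: KINOMEscan kinase panel screen.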

| SMILES | %Inh [1] | %Inh [2] | %Inh [3] | %Inh [4] | %Inh [5] | %Inh [6] | %Inh [7] | %Inh [8] | %Inh [9] | %Inh [10] | %Inh [11] | %Inh [12] | %Inh [13] | %Inh [14] | %Inh [15] | %Inh [16] | %Inh [17] | %Inh [18] | %Inh [19] | %Inh [20] |
| --- | --- | --- | --- | --- | --- | --- | --- | --- | --- | --- | --- | --- | --- | --- | --- | --- | --- | --- | --- | --- |
| Fc1cc(Cl)ccc1Nc1ccnc2cc(-c3ccc(CN4CCCCC4)o3)ccc12 [GW560116] | 31% | 24% | 2% | 0% | 0% | 0% | 8% | 0% | 26% | 0% | 25% | 0% | 24% | 0% | 88% | 29% | 2% | 0% | 0% | 3% |
| Nc1nc(-c2nccs2)c(-c2ccnc3ccccc23)s1 [GW693542] | 14% | 18% | 0% | 20% | 0% | 20% | 0% | 20% | 0% | 0% | 88% | 0% | 0% | 0% | 50% | 0% | 9% | 0% | 6% | 0% |
| Cc1nnc(-c2ccc3occ(-c4ccc(S(C)=O)cc4)c3c2)[nH]1 (stereo not shown) | 20% | 0% | 0% | 0% | 11% | 0% | 15% | 9% | 33% | 13% | 5% | 0% | 7% | 0% | 36% | 4% | 0% | 5% | 17% | 1% |
| COc1ccccc1CNC(=O)c1cc(C(=O)c2ccccc2C)c[nH]1 [GSK364507] | 12% | 10% | 0% | 5% | 0% | 5% | 21% | 25% | 0% | 4% | 0% | 4% | 0% | 0% | 0% | 11% | 16% | 1% | 0% | 0% |
| Cc1cccc(-c2nc(Nc3cccc(C(N)=O)c3)c3ccccc3n2)n1 [GW876019] | 1% | 15% | 0% | 27% | 0% | 0% | 0% | 0% | 46% | 1% | 49% | 2% | 27% | 0% | 9% | 8% | 0% | 0% | 0% | 0% |
| Cc1cccc(-c2nc(Nc3ccc4[nH]ncc4c3)c3ccccc3n2)n1 [GW857175] | 29% | 52% | 17% | 0% | 33% | 0% | 5% | 15% | 50% | 18% | 23% | 14% | 1% | 35% | 15% | 26% | 5% | 6% | 9% | 25% |
| Clc1cc(Cl)cc(Nc2ccnc(Nc3cc(Cl)cc(Cl)c3)n2)c1 [GSK175726] | 4% | 0% | 37% | 0% | 0% | 8% | 9% | 1% | 26% | 0% | 7% | 0% | 4% | 13% | 22% | 0% | 9% | 0% | 13% | 3% |
| COc1ccc(Nc2nccc(NCCNC(=O)Nc3ccccc3F)n2)cc1 [GSK1379901] | 30% | 44% | 24% | 14% | 0% | 14% | 27% | 16% | 0% | 1% | 27% | 19% | 2% | 0% | 23% | 3% | 6% | 0% | 16% | 0% |
| CS(=O)(=O)c1ccc(-c2nc3n(c2-c2ccncc2)CCC3)cc1 [SKF-105942] | 0% | 0% | 2% | 1% | 0% | 0% | 0% | 27% | 0% | 4% | 5% | 15% | 0% | 0% | 9% | 17% | 5% | 0% | 10% | 0% |
| Cc1ccc(-c2cc(-c3c[nH]nc3-c3ccccn3)ccn2)cc1 [GW684088] | 25% | 17% | 37% | 2% | 0% | 2% | 19% | 8% | 24% | 6% | 30% | 0% | 25% | 0% | 62% | 5% | 4% | 0% | 4% | 0% |
| O=C(Nc1n[nH]c2nc(-c3nccs3)c(Br)cc12)C1CCCC1 [SB-742609] | 10% | 0% | 0% | 7% | 0% | 0% | 0% | 14% | 0% | 11% | 0% | 0% | 0% | 0% | 1% | 19% | 12% | 0% | 0% | 7% |
| Cc1ccc(C(=O)Nc2ccc(Nc3ccnc4cc(-c5ccccn5)ccc34)cc2O)cc1.Cl [GW440146] | 13% | 19% | 16% | 20% | 0% | 16% | 0% | 6% | 0% | 0% | 4% | 6% | 0% | 0% | 1% | 7% | 10% | 0% | 0% | 0% |
| O=C(Nc1n[nH]c2cc(-c3cccc(F)c3F)ccc12)C1CC1 [SB-733894] | 0% | 9% | 7% | 0% | 2% | 0% | 2% | 13% | 6% | 0% | 0% | 52% | 0% | 0% | 0% | 22% | 11% | 29% | 12% | 32% |
| O=c1cc(N2CCOCC2)nc2n(Cc3cccc(Cl)c3Cl)ccn12 [GSK2286295] | 0% | 34% | 7% | 17% | 0% | 11% | 0% | 22% | 0% | 0% | 8% | 0% | 28% | 0% | 1% | 0% | 9% | 14% | 9% | 22% |
